# Experimental data from PubChem BioAssay AID1079 (Emory University Molecular Libraries Screening Center, 2008).
# Entries with a potency or affinity are not part of this list. Activity calls are given as the source filed them.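 How the source made its calls: active means fitted half-effect concentration IC50 at or below a set limit, with percent of control there 60 or less; inactive means the rest.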
# Biological target: Estrogen receptor (Homo sapiens) (UniProt P03372)
# Assay: ERα–SRC-3 coactivator interaction inhibitors, confirmation, orthogonal assay, biochemical, ELISA, streptavidin-HRP readout (AID 1079)
# Estrogen receptor (Homo sapiens), sequence (P03372 whole entry, looked up): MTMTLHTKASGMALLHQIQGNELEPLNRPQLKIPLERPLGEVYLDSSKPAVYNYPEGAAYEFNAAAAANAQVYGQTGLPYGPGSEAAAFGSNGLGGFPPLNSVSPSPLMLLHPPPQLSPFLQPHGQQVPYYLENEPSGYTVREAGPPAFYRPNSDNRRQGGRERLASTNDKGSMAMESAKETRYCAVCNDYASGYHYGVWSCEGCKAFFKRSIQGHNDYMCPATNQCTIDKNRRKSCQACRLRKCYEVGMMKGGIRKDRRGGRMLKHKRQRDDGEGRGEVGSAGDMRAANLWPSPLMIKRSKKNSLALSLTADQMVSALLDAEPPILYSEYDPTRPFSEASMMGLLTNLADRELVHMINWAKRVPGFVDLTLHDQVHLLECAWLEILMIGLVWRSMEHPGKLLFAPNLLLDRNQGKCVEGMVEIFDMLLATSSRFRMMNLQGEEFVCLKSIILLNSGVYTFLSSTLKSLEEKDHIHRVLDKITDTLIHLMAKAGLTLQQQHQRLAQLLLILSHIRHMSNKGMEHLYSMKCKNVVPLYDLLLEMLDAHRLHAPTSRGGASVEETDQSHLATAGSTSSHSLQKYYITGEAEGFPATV
row,SMILES,outcome
1,O=C(CCCCCCCn1c(=S)[nH]c2ccccc2c1=O)N1CCN(c2cccc(Cl)c2)CC1,inactive
2,N#Cc1ccc(N2CCN(C(=O)CCCCCn3c(=S)[nH]c4ccccc4c3=O)CC2)cc1,inactive
